The sample as a whole holds a higher share of hits than the screen did.
SARS PLpro yeast – SARS-CoV PLP inhibition in yeast; S. cerevisiae expressing SARS-CoV PLpro, growth rescue; Potency, µM (series often up to 32.9 µM), inactives show at the highest dose activity, positive = growth rescue, hits mostly activators; 330,000 tested, 0.19% active; AID 485353; calls by dose curve; note: potency is the fitted concentration of half-maximal effect; 0% is about no effect; nearly all actives have a fitted effect of over 55% in size
Shiga toxin inh – blocks Shiga toxin action in Vero cells; 290,000 tested, 9.2% active; AID 2315; Vero cells, Shiga toxin protein synthesis inhibition reporter; inhibition, % at 38.7 µM; in the data active = inhibition mostly above about 28%, no sharp cut-off; inactive = mostly below about 43%; note: 0% is about no effect
Cycloheximide cs – affects cycloheximide protein synthesis inhibition readout, counter-screen; 300,000 tested, 12% active; cell reporter, cycloheximide protein synthesis inhibition counterscreen; AID 2314; max response, %; in the data active = max response mostly above about 13%, no sharp cut-off; inactive = mostly below about 14%; note: read at 38.3 µM for the half of the compounds with a filed dose; 0% is about no effect
LmPK inhibitor – blocks Leishmania mexicana pyruvate kinase activity | purified LmPK, Kinase-Glo ATP luminescence, 1 h | Potency, µM (series often up to 57.5 µM), for the others: top-dose activity change, negative = inhibition, actives largely listed as inhibitors | 290,000 tested, 0.37% active | AID 1721; note: potency is the fitted concentration of half-maximal effect; % is set by controls: 0 for no effect and ±100 for the full control effect
Target sequence (Q27686 whole entry, looked up): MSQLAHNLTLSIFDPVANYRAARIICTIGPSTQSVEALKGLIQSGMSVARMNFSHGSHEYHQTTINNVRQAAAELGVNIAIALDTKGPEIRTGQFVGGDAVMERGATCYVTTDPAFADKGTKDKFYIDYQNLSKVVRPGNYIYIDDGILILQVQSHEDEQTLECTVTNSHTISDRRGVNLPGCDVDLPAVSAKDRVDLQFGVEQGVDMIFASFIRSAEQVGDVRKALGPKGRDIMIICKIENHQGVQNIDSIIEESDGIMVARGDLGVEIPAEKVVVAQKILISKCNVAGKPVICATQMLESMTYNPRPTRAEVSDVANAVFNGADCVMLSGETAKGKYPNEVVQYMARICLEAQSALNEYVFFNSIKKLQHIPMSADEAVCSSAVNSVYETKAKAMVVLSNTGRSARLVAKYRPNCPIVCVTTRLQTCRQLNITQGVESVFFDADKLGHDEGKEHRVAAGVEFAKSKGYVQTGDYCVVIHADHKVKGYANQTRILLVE
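0.1 nM LmPK, 0.5 mM PEP, 0.1 mM ADP; 50 mM imidazole pH 7.2, 7 mM MgCl2, 50 mM KCl; 1 h RT. Kinase-Glo luminescence readout, normalized to no-enzyme (full inhibition) and uninhibited wells.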
TbPYK inhibitor – T. brucei pyruvate kinase inhibition. TbPYK enzyme, Kinase-Glo Plus ATP luminescence, 45 min. 410,000 tested, 0.12% active. Potency, µM (highest dose often 76.8 µM), for the others: at the top dose activity, negative = inhibition, actives largely listed as inhibitors; note: potency is the fitted concentration of half-maximal effect; % is set by controls: 0 for no effect and ±100 for the full control effect; nearly all actives have a fitted effect of over 50% in size
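Quantitative HTS: titrated library compounds versus trypanosomal pyruvate kinase in TEA buffer (pH 7.2) containing KCl, MgCl2, BSA and Tween-20. Reactions were initiated with ADP, 130 uM final. Kinase-Glo Plus luminescence was read after 45 min at RT.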
NS1 inh – influenza NS1 inhibition; Potency, µM (titrated, usually from 46.1 µM), without a hit: top-dose activity, positive = more growth; 270,000 tested, 0.4% active; AID 2326; calls by dose curve; note: potency is the fitted concentration of half-maximal effect; actives are rising curves; nearly all actives have a fitted effect of over 50% in size
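A cell-based growth assay was used: compounds that relieve NS1-induced slow growth of budding yeast raise OD600. Assay medium was yeast nitrogen base with ammonium sulphate and -URA supplement, pH 6.0, with 2% galactose.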
* hit, by the source's call; u = inconclusive; x = not tested or not shown; + = active, no number; [ ] = remark or other dose. Unless noted, calls come from the whole dose curve; as a rule, active = well fitted curve in the direction sought with a large enough effect; inconclusive = small, poorly fitted or top-dose-only effect, or another doubt; inactive = no such curve, though single readings can be large; an effect the other way counts as inactive or inconclusive.

SMILES | SARS PLpro yeast | Shiga toxin inh | Cycloheximide cs | LmPK inhibitor | TbPYK inhibitor | NS1 inh
CCOC(=O)c1c(C)n(Cc2ccc(F)cc2)c2ccc(O)cc12 | 0% | -14 | 12 | 18µM* | u | 2%
COc1ccc(/C=N/Nc2ccccn2)c(OC)c1OC | -4% | 74* | 40* | 3% | 5% | x
COc1cc(SC)ccc1C(=O)OCC(=O)NC1CCCC1 | -2% | 113* | 54* | 0% | -4% | -5%
O=C(Nc1ncc(Cc2ccccc2)s1)C1COc2ccccc2O1 (centres undefined) | -1% | 126* | 43* | 1% | 0% | 2%
COc1ccc(CNC(=O)c2cc3cc(S(=O)(=O)N4CCCCC4)ccc3n2C)c(OC)c1 | x | x | x | x | -10% | x
Cc1cccc(-c2nsc(SCC(=O)NCc3ccco3)n2)c1 | -5% | 9 | 23* | 4% | -5% | -51%
COc1ccccc1OC(C)C(=O)Nc1ccccc1C(=O)NCc1cccnc1 (centres undefined) | 2% | 4 | -2 | 2% | 0% | -2%
c1ccc(C(Cc2nc(-c3ccccn3)no2)c2ccccc2)cc1 | -19% | 94* | 56* | 2% | 6% | -63%
COCC(=O)N1CCCC(C(=O)c2ccc(-c3ccccc3)cc2)C1 (centres undefined) | -12% | 12 | 11* | -8% | -2% | -34%
Cc1cc(Nc2ccc3c(c2)OCCO3)c2cc(Cl)ccc2n1 | -14% | 79* | 68* | 0% | -1% | 9%
CCOc1ccccc1-c1nnc2n1N=C(c1ccc(OC)cc1)CS2 | x | -5 | -10 | x | x | x
Cc1ccc(CSc2nnc(-c3cccc4ccccc34)o2)cc1 | -4% | x | x | x | -10% | x
O=C(N/N=C/c1ccc(C(F)(F)F)cc1)c1ccc(O)cc1 | u | 44* | 32* | -11% | 1% | x
N/C(=N\OC(=O)Cc1ccccc1)c1cccnc1 | 1% | 37 | 21* | -5% | 0% | -12%
Nc1c(-c2ccc(Cl)cc2)nnn1-c1ccccc1 | -12% | 98* | 45* | -8% | -3% | -10%
COc1cc2c(cc1OC)[C@]13CC[N@+]4(C)CC5=CCO[C@H]6CC(=O)N2[C@@H]1C6[C@@H]5C[C@]34O (some centres undefined) | x | x | x | x | x | 4%
C/C(=N\NC(=O)c1sccc1C)c1cccnc1 | -1% | 89* | 41* | -8% | 6% | -1%
O=c1c2cc(F)ccc2sn1-c1ccccc1 | 4% | x | x | x | u | x
Cc1cc(N2CCN(C(=O)c3ccco3)CC2)c2ccccc2n1 | 1% | -8 | 0 | 1% | 1% | 4%
CCN(C(=O)c1cc2c(=O)n3ccccc3nc2s1)C1CCCCC1 | -3% | 44* | 18 | 3% | 1% | -32%
O=C(Nc1ccc(Cl)cc1)Nc1nnc(CSCc2ccc(Cl)cc2)s1 | 4% | -7 | -6 | -3% | -7% | -1%
CC12CCC(C(=O)Nc3ccccc3)(C/C1=N\O)C2(C)C (centres undefined) | 2% | -16 | 1 | -1% | 1% | 6%
Cc1ccc(/C=N/Nc2nc(Cl)c(Cl)cc2Cl)s1 | -18% | 96* | 28* | 0% | -2% | -12%
COc1nc(Nc2ccc(C(C)=O)cc2)nc(OC)n1 | -3% | 53* | 18* | -6% | -8% | 12%
CCOC(=O)c1ccc(Nc2nc3nonc3nc2Nc2cccc(C)c2C)cc1 | x | x | x | x | 9% | x
SMILES | SARS PLpro yeast | Shiga toxin inh | Cycloheximide cs | LmPK inhibitor | TbPYK inhibitor | NS1 inh
CCCCCCc1ccc(-c2ncc(N)cn2)cc1 | -22% | 122* | 60* | -1% | -1% | -3%
Oc1c(Br)cc(Br)cc1C=Nc1ccc2[nH]ncc2c1 | -2% | -7 | -2 | -1% | 2% | -90%
CN1CCN(c2nc(-c3ccc(C(C)(C)C)cc3)nc3ccccc23)CC1 | 1% | 59* | 57* | -2% | -2% | -2%
Cc1ccsc1/C=N/NS(=O)(=O)c1ccc([N+](=O)[O-])cc1 | -14% | 31 | 48* | -5% | -9% | -16%
FC(F)(F)c1ccccc1Cc1c(C2CCCCC2)nc2ccc(Br)cn12 | x | x | x | x | 3% | x
O=C(Nc1ccc(F)cc1)N1CCc2ccccc2C1 | -3% | 91* | 51* | -1% | 2% | -4%
Cc1c(C(=O)NCc2ccccc2Cl)sc2nc(-c3ccc(F)cc3)cn12 | x | x | x | x | -6% | x
O=[N+]([O-])c1cccc(Oc2ncccc2[N+](=O)[O-])c1 | x | x | x | x | -5% | x

Source: PubChem BioAssay (National Center for Advancing Translational Sciences (NCATS))
